Consider 59 compounds from PubChem BioAssay AID463190 (Sanford-Burnham Center for Chemical Genomics, 2010).

The whole screen tested about 330,000 compounds, of which about 7,300 (2.2%) were called active. This is one part of a sample in which actives are shown more often than they occur.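 How the source made its calls: active means inhibition of at least 40%; inactive means the rest.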

What is called inhibition is the change of the read-out against control, counted positive when it falls.

This assay in a line: growth inhibitors of tim10-1 mutant yeast, primary screen, luminescence, uHTS (AID 463190).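 Further: mutant grown at 25 °C; 0% = DMSO wells with yeast and 100% = wells holding no yeast.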 Conditions: S. cerevisiae tim10-1 ts strain growth, BacTiter-Glo, 24 h; at 20 µM; stronger effect = higher value.
`COc1ccc(Cn2c(-c3ccc(Cl)cc3)c[n+]3ccccc23)cc1`: the inhibition was 48.6% (active).

Regarding `N/C(=N\OC(=O)c1cc(-c2ccccc2)nc2ccccc12)c1ccncc1`, the inhibition was 57.4% (active).

With `O=C(c1cc(=O)c2ccccc2o1)N1CCN(c2ccccc2)CC1`, the inhibition is 5.8% (inactive).

For `O=C(CCNC(=O)c1ccc(Br)cc1)NCCCc1ccccc1`, the inhibition is 7.38% (inactive).

For `O=C(Nc1ccc2sc3ccccc3c(=O)c2c1)c1ccccc1Cl`, the inhibition was 4.71% (inactive).

As for `Cc1cc(F)ccc1NC(=O)C(C)n1c2ccccc2c2nc(=O)cc(C)n21` (centres undefined), the inhibition is 13.9% (inactive).

Take `COc1ccc(S(=O)(=O)Nc2ccc(O)c(Sc3nc4ccccc4s3)c2)cc1`: the inhibition is 44.6% (active).

With `CCOC(=O)c1cc(C(C)C)sc1NC(=O)COC(=O)c1nccnc1N`, the inhibition was 9.86% (inactive).

Regarding `O=C(NC1CCCCC1)c1ccc(-c2ccc(Cl)cc2)o1`, the inhibition is 46.1% (active).

As to `C/C(=N\Nc1nc(Nc2ccccc2)nc(N2CCOCC2)n1)c1cccs1`, the inhibition was 41.3% (active).

For `CCCCn1ccnc1C(=O)c1cccc(S(=O)(=O)N2c3ccccc3CC2C)c1` (centres undefined), the inhibition is 29.3% (inactive).

`CN(C)C(=O)c1ccc(NC(=O)c2ccccc2-c2ccccc2)cc1`: the inhibition is 3.15% (inactive).

Take `COc1ccc(NC(=O)c2ccccc2[N+](=O)[O-])cc1OC`: the inhibition is 15.9% (inactive).

Regarding `CCc1ccccc1NC(=O)Cc1cn(C)c2ccccc12`, the inhibition was 24.8% (inactive).

On to `CCCc1cc(-c2nc(-c3ccc(C)cc3)cs2)ccn1`, for which the inhibition is 42.5% (active).

Turning to `CCOC(=O)c1cnc(SCc2nc(N)nc(Nc3ccc(OC)cc3)n2)nc1N`, the inhibition was 17.6% (inactive).

On to `COc1ccc(CCCc2nnc(SCc3nc4ccccc4c(=O)[nH]3)n2C)cc1`, for which the inhibition was 19.4% (inactive).

For `COc1ccnc(Oc2ccccc2)n1`, the inhibition is -10.3% (inactive).

Take `CCOC(=O)c1c(-c2cccc(N)c2)cn2ccccc12`: the inhibition is 10.5% (inactive).

Consider `Cc1ccc(Oc2cnn(-c3ccccc3)c(=O)c2Br)cc1`, for which the inhibition is 42.1% (active).

For `COc1ccc(C(=O)COC(=O)c2ccc([N+](=O)[O-])s2)cc1OC`, the inhibition is 57.9% (active).

`COCCN(Cc1ccccc1)C(=O)Cc1ccc(S(=O)(=O)N2CCOCC2)s1`: the inhibition is 18.8% (inactive).

Turning to `COc1cc(Cl)c(C)cc1NC(=O)CSc1nnc(-c2cccnc2)n1Cc1ccco1`, the inhibition was 22.4% (inactive).

In the case of `COc1ccc(OC)c(-c2c(=O)n(OCc3ccccc3Br)c3ccccc3[n+]2[O-])c1`, the inhibition is 47.1% (active).

Take `CC(=O)N1CCCc2cc(S(=O)(=O)N3CCCC(C(=O)N4CCN(c5cccc(Cl)c5)CC4)C3)ccc21` (centres undefined): the inhibition is 10.1% (inactive).

Consider `C/C=C(\C)C(=O)NCCN1C2=NC[C@H](Cc3ccc(O)cc3)N2C[C@@H]1Cc1ccc(OC)cc1`, for which the inhibition is -7.43% (inactive).

In the case of `COc1c(C(=O)N2CCCC2)ccc2ccccc12`, the inhibition is 6% (inactive).

`CSCC[C@H](NC(=O)NC1CCCC1)C(=O)O`: the inhibition was 3.78% (inactive).

Take `O=C(Nc1cccc(F)c1)c1coc(=O)c(Br)c1`: the inhibition is 18.9% (inactive).

`O=C(COC(=O)c1ccncc1)c1ccccc1`: the inhibition was 22.8% (inactive).

Take `Cc1nc(-c2ccccc2)sc1C(=O)/C=C/N(C)C`: the inhibition is 5.62% (inactive).

Take `C=CCOC(=O)C1=C(C)N=C2SCCC(=O)N2C1/C=C/c1ccccc1OC` (centres undefined): the inhibition was 5.92% (inactive).

Regarding `O=C(Nc1cccc(O)c1)c1ccc(C(=O)c2ccccc2)o1`, the inhibition was 6.57% (inactive).

Consider `CC1=CC(C)(C)Nc2ccc(OC(=O)C(Cc3ccccc3)N3C(=O)C4CCCCC4C3=O)cc21` (centres undefined), for which the inhibition was 25.9% (inactive).

Consider `Cc1cccc(-c2c(NC(=O)c3ccco3)oc3ccc(Cl)cc3c2=O)c1`, for which the inhibition was 7.38% (inactive).

For `c1ccc(-c2nnc3n2NC(c2ccc4c(c2)OCO4)S3)cc1` (centres undefined), the inhibition is 51.2% (active).

Consider `O=C(Cc1ccccc1)Nc1ccc(C(=O)Nc2ccccc2C(=O)O)cc1`, for which the inhibition was 1.08% (inactive).

For the compound `Cc1ccccc1CN1CCC(C(=O)Nc2ccc(Oc3cccnc3)cc2)CC1`, the inhibition is 8.05% (inactive).

`COCCN(C(=O)C(C)C)c1nnc(-c2ccc(C(C)(C)C)cc2)s1`: the inhibition is 38.1% (inactive).

Turning to `CCOC(=O)/C=C/CN(C(=O)OC(C)(C)C)S(=O)(=O)N1CC=CC1`, the inhibition was 17.9% (inactive).

Turning to `COC(C[C@H](O)CC(=O)[C@@H](C)OCc1ccccc1)OC`, the inhibition is 7.97% (inactive).

Take `O=C(C1CCCN(S(=O)(=O)c2ccccc2)C1)N1CCN(c2ccc(F)cc2)CC1` (centres undefined): the inhibition is 17.6% (inactive).

As for `O=C(Nc1ccc2c(c1)OCO2)C1CC1(Cl)Cl` (centres undefined), the inhibition was -5.38% (inactive).

On to `Cc1ccc(NC(=O)NC(=O)N(C2CCCCC2)S(=O)(=O)c2ccccc2)cc1`, for which the inhibition is 13.6% (inactive).

Consider `CCOC(=O)Cc1csc(NC(=O)CSc2ccc(Br)cc2)n1`, for which the inhibition is 46.9% (active).

On to `O=C(NN1CCOCC1)c1cccc(F)c1`, for which the inhibition is -9.56% (inactive).

`O=C(COc1cccc(F)c1)Oc1ccc(C(=O)c2ccccc2)cc1`: the inhibition is -0.003% (inactive).

Turning to `NNC(=O)c1oc2nc(-c3ccccc3)cc(-c3ccco3)c2c1N`, the inhibition was 19.9% (inactive).

As to `COc1ccc(NC(=O)c2ccc(C#CC(C)(C)O)cc2)cc1`, the inhibition was 9.08% (inactive).

On to `Cc1cc(C)cc(OCC(=O)O/N=C(\N)Cc2ccc([N+](=O)[O-])cc2)c1`, for which the inhibition is 19.4% (inactive).

For the compound `CCOc1ccccc1Oc1cn[nH]c1-c1ccc(OC)cc1O`, the inhibition is -13% (inactive).

Regarding `Cc1cccn2c(=O)c3cc(C(=O)NC4CCCCC4)sc3nc12`, the inhibition was 19.7% (inactive).

`COc1cccc(CNCc2ccc3c(c2)OCO3)c1`: the inhibition was -13% (inactive).

`Cc1nc(NC(=O)C2CCCCC2)sc1C`: the inhibition is 25.4% (inactive).

Take `Cc1oc2cc(Br)c(O)c(Br)c2c1C(=O)c1ccccc1`: the inhibition is 41.8% (active).

Regarding `COc1ccccc1-n1ccnc(SCC(=O)NC2CCCCC2)c1=O`, the inhibition was 43.2% (active).

For the compound `Cc1cc(N2C(=O)c3ccc(C(=O)NCc4ccccc4)cc3C2=O)no1`, the inhibition is 11.1% (inactive).

Regarding `O=C1C(Cc2ccc(O)cc2)NC(=S)N1Cc1ccccc1` (centres undefined), the inhibition was -2.4% (inactive).

In the case of `CCCCNC(=O)Cn1nc(C)c(S(=O)(=O)N2CCOCC2)c1C`, the inhibition is -10.1% (inactive).
